# From PubChem BioAssay (Tox21)
# Inconclusive results are not listed. A call without a number means that no potency is given here. The source made the active and inactive calls. Calls follow the shape of the dose curve; as a rule, active = well fitted cell-killing curve with a large enough effect in the repeat runs; inconclusive = weak or mixed curves, or effect the other way; inactive = no such curve, though single readings can be large or run the other way.
# Assay: qHTS assay to identify small molecule agonists of the vitamin D receptor (VDR) signaling pathway - cell viability counter screen (AID 743224); also: nearly all actives have a fitted effect of over 50% in size
# Settings: VDR-bla HEK293T viability, CellTiter-Glo luminescence, 16 h; series mostly up to 62.6 µM
# Excerpt: U.S. Tox21 Program National Center for Advancing Translational Sciences [NCATS] NIH Chemical Genomics Center [NCGC] U.S. Environmental Protection Agency [EPA] National Institutes of Environmental Health Sciences [NIEHS] National Toxicology Program [NTP] U.S. Food and Drug Administration [FDA] Tox21 Assay Overview: The vitamin D receptor (VDR), a member of nuclear hormone receptor superfamily, plays a critical role in calcium homeostasis and bone metabolism. It is also involved in cell differentiation and growth, and thrombogenicity. […] The cytotoxicity of the Tox21 compound library against the VDR-bla cell line was tested in parallel by measuring the cell viability using CellTiter-Glo assay (Promega, Madison, WI) in the same wells.
# Tox21 Assay Protocol Summary: VDR-bla cells were dispensed at 2,000 cells/6 uL/well into black wall/clear-bottom 1536-well plates using a Multidrop Combi (Thermo Fisher Scientific, Waltham, MA) dispenser. After the assay plates were incubated at a 37C and 5% CO2 for 4 h, 23 nL of compounds dissolved in DMSO, positive controls or DMSO only was transferred to the assay plate by a Pintool station (Kalypsys, San Diego, CA). The plates were incubated at 37C and 5% CO2 for 16 h. After 1 uL of LiveBLAzerTM B/G FRET substrate was added using a Bioraptr Flying Reagent Dispenser (FRD) workstation (Beckman Coulter, Indianapolis, IN, USA), the plates were incubated at room temperature for 2 h, and fluorescence intensity was measured by an Envision plate reader (PerkinElmer, Shelton, CT). For cell viability readout that measures cytotoxicity, 3 ul/well of CellTiter-Glo reagent was added into the assay plates using a FRD. After 30 min incubation at room temperature, the luminescence intensity in the plates was measured using a ViewLux (PerkinElmer) plate reader.
# Potency is read from the fitted curve at half-maximal effect.
row,SMILES,Potency
1,CC(C)=CCC/C(C)=C/CC/C(C)=C/CCC(=O)OC/C=C(\C)CCC=C(C)C,inactive
2,CCCCCCCCCCC(=O)O,inactive
3,C[C@@H](O[C@H]1OCCN(Cc2n[nH]c(=O)[nH]2)[C@H]1c1ccc(F)cc1)c1cc(C(F)(F)F)cc(C(F)(F)F)c1,23.7 µM (active)
4,CCC(=O)OC,inactive
5,Cc1cccc(N(C)C(=S)Oc2ccc3c(c2)CCC3)c1,inactive
6,CC(=O)Nc1cc(S(=O)(=O)O)cc2cc(S(=O)(=O)O)c(N=Nc3ccccc3)c(O)c12,inactive
7,c1csc(SSc2cccs2)c1,inactive
8,Nc1nc2ccc([N+](=O)[O-])cc2s1,inactive
9,CC(C)=CC(=O)C=C(C)C,inactive
10,NNC(=O)CP(=O)(c1ccccc1)c1ccccc1,inactive
11,CC=C(Cl)Cl,inactive
12,O=C(/C=C/c1ccccc1)OCCc1ccccc1,inactive
13,CN1C[C@H](C(=O)N[C@]2(C)O[C@@]3(O)[C@@H]4CCCN4C(=O)[C@H](Cc4ccccc4)N3C2=O)C[C@@H]2c3cccc4[nH]cc(c34)C[C@H]21,29.8 µM (active)
14,O=C(Cn1ccnc1[N+](=O)[O-])NCCO,inactive
15,CCOC(=O)c1ccc(OCCN2C[C@H](O)[C@@H](O)[C@H](O)[C@H]2CO)cc1,inactive
16,O=c1cc(-c2ccccc2)oc2cc(O)cc(O)c12,inactive
17,OCCN1CCN(CCCN2c3ccccc3Sc3ccc(Cl)cc32)CC1,inactive
18,CC(C)=CCC1C(=O)N(c2ccccc2)N(c2ccccc2)C1=O,inactive
19,C[C@@H]1CC(=O)NN=C1c1ccc(NN=C(C#N)C#N)cc1,inactive
20,CC(=O)NC1(c2cccc(F)c2)CCN(CC[C@@]2(c3ccc(Cl)c(Cl)c3)CN(c3ccccc3)C(=O)CO2)CC1,39 µM (active)

row,SMILES,Potency
1,Oc1cc2c(cc1O)[C@H]1c3ccc(O)c(O)c3OC[C@@]1(O)C2,inactive
2,OCCOCC#CCOCCO,inactive
3,OC[C@H]1O[C@@H](n2cnc3c(=S)nc[nH]c32)[C@H](O)[C@@H]1O,7.5 µM (active)
4,CCCCCCC(C)(C)C(=O)O,inactive
5,O=C(OC(=O)c1ccccc1)c1ccccc1,inactive
6,CC1(C)[C@H](C(=O)O)N2C(=O)C[C@H]2S1(=O)=O,inactive
7,C1C[C@@H]2[C@H]3CC[C@H](C3)[C@@H]2C1,inactive
8,CC(C)(C)CC(=O)OCC(=O)[C@@]1(O)CC[C@H]2[C@@H]3CCC4=CC(=O)C=C[C@]4(C)[C@H]3[C@@H](O)C[C@@]21C,inactive
9,CC/C=C1/OC(=O)c2ccccc21,inactive
10,CCCCN(CCCC)C(C(N)=O)c1ccc(OC)cc1 (stereo not given),inactive
11,C[C@@H](CN(C)C)CN1c2ccccc2Sc2ccccc21,inactive
12,Cc1ccc(Cl)c(Nc2ccccc2C(=O)O)c1Cl,inactive
13,C=C(C)C(=O)OCCCCCCCCCCCCC,inactive
14,CC(C)C(O)(c1ccc(OC(F)(F)F)cc1)c1cncnc1 (stereo not given),inactive
15,Nc1nnc(-c2ccc([N+](=O)[O-])o2)o1,inactive
16,O=Cc1c2ccccc2c(Cl)c2ccccc12,inactive
17,CCOC(C)=O,inactive
18,CCc1ccccc1,inactive
19,O=C(O)C[C@H](NC(=O)OCc1ccccc1)C(=O)O,inactive
20,O=C(O)c1cccc(-c2noc(-c3ccccc3F)n2)c1,inactive
